FBPA Giardia inh: Giardia lamblia aldolase inhibition | A8B2U2 | purified Giardia FBPA | Potency, µM (highest dose often 59.6 µM), for the others: at the highest dose activity, negative = inhibition, most hits filed as inhibitors | 290,000 tested, 0.71% active; also: potency is read from the fitted curve at half-maximal effect; % is scaled to controls: 0 for no effect and ±100 for the full control effect; nearly all actives have a fitted effect of over 55% in size
Target sequence (A8B2U2 whole entry, looked up): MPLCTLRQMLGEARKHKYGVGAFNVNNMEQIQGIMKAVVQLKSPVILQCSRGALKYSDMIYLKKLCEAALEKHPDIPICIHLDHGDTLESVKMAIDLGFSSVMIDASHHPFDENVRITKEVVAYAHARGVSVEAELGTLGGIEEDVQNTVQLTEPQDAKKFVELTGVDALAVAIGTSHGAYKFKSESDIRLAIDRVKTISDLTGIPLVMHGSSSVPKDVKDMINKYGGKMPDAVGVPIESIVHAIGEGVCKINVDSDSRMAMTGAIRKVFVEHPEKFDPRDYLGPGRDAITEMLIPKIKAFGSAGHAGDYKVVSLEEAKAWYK
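40 nM FBPA preincubated 10 min at RT with compound (up to 57.5 uM final), then substrate plus GAPDH/TPI/NAD/arsenate coupling and diaphorase/resazurin added. Fluorescence read after 20 min at RT, 525/598 nm.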
CHX counter: counter-screen hit for Shiga toxin inhibitors, cycloheximide. max response, %. 300,000 tested, 12% active. cell reporter, cycloheximide protein synthesis inhibition counterscreen; in the data active = max response mostly above about 13%, no sharp cut-off; inactive = mostly below about 14%; also: read at 38.3 µM for the half of the compounds with a filed dose; 0% is about no effect
Pf growth 48h: inhibits P. falciparum growth in the first generation, 48 h. P. falciparum luciferase growth in erythrocytes, 48 h. Potency, µM (titrated, usually from 28.7 µM), for inactives: at the highest dose activity change, negative = inhibition, actives largely listed as inhibitors. 310,000 tested, 5.9% active; also: potency is read from the fitted curve at half-maximal effect; % is scaled to controls: 0 for no effect and ±100 for the full control effect
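Parasite viability was followed by luminescence of a genomically integrated firefly luciferase. Cultures held 0.1% parasitemia at 2% hematocrit (final), incubated under 5% CO2 at 37 C.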
Shiga inhibitor: blocks Shiga toxin action in Vero cells; Vero cells, Shiga toxin protein synthesis inhibition reporter; inhibition, % at 38.7 µM; 290,000 tested, 9.2% active; AID 2315; in the data active = inhibition mostly above about 28%, no sharp cut-off; inactive = mostly below about 43%; also: 0% is about no effect
Pf growth 96h: inhibits malaria parasite growth, 96 h. P. falciparum luciferase reporter growth, 96 h. 320,000 tested, 6.9% active. Potency, µM (top dose mostly 28.7 µM), for the others: at the highest dose activity change, negative = inhibition, usual class: inhibitors; also: potency is read from the fitted curve at half-maximal effect; % is scaled to controls: 0 for no effect and ±100 for the full control effect
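Infected RBCs, 2% Hct / 0.05% parasitemia final; luciferase-reporter P. falciparum; cpd 96 h, 37 C, 5% CO2; luciferase detection reagent; luminescence.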
NS1 inh: influenza NS1 inhibition. 270,000 tested, 0.4% active. Potency, µM (doses to about 46.1 µM), without a hit: top-dose activity, positive = more growth. AID 2326; calls by dose curve; also: potency is read from the fitted curve at half-maximal effect; actives are rising curves; nearly all actives have a fitted effect of over 50% in size
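OD600 was taken as the measure of yeast growth restored by compound in an NS1-expressing S. cerevisiae strain. Cells had been washed out of glucose medium and diluted 1:100 into galactose -URA medium, pH 6.0.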
* hit, by the source's call; i = inactive; ? = inconclusive; / = no result given; [ ] = remark or other dose. Most compounds without a hit are left out; they make up all but 21% or so of the library. Unless noted, calls follow the shape of the dose curve; as a rule, active = well fitted curve in the direction sought with a large enough effect; inconclusive = small, poorly fitted or top-dose-only effect, or another doubt; inactive = no such curve, though single readings can be large; an effect the other way counts as inactive or inconclusive.

SMILES	FBPA Giardia inh	CHX counter	Pf growth 48h	Shiga inhibitor	Pf growth 96h	NS1 inh
Cc1ccc(OC(=O)CCNC(=O)c2ccccc2Cl)c(Br)c1	/	/	-19%	/	33%	/
CC1(C)Cc2c(c(-c3ccco3)nc3sc4c(NCCN5CCOCC5)ncnc4c23)CO1	-2%	4	8.3µM*	0	?	4%
CCOc1ccc(C(=O)Nc2cccc(-n3cnnn3)c2)cc1OCC	-2%	7	?	-14	-20%	?
Cc1cccc(OCCCC(=O)Nc2ccc(N(C)C)cc2)c1	-6%	84*	240%	122*	-17%	15%
COC(=O)c1cccc(NC(=O)NC(=O)c2ccccc2Cl)c1	8%	10	344%	35	i	0%
CCOc1ccc(Nc2cc(C)nc(N3CCOCC3)n2)cc1	-14%	-5	-12%	-5	39%	-9%
CC1(C)Cc2nc3oc4c(NCCCN5CCOCC5)ncnc4c3cc2CO1	2%	1	37%	11	?	0%
CC(c1cccs1)N(C)Cc1nc(CCc2ccccc2)no1 (stereo not given)	2%	17	86%	37*	?	3%
C=CCNc1nnc(-c2ccncc2)s1	-7%	1	47%	13	32%	1%
CO[C@H]1COC(=O)[C@@H](CCSC)NC(=O)C/C=C\[C@@H](C)COC(=O)[C@@H](OCc2ccccc2)/C=C\[C@@H]1C	0%[12.9 µM]	/	/	/	/	/
COc1ccccc1NC(=O)Cc1csc(NC(=S)Nc2ccc(C)cc2)n1	/	19	?	40	10µM*	?
CC(C)(C)c1ccc(C(=O)c2c[nH]c(C(=O)O)c2)cc1	?	29*	208%	36	323%	/
C/C(=N/NC(=O)c1ccco1)c1ccc(Br)s1	/	26*	28%	35*	10%	-16%
O=C(Nc1cccc(Cl)c1)Nc1ccc2c(c1)OCO2	-14%	48*	-2%	73*	/	-21%
CCOc1ccccc1C1C2CCCCC2(O)CCN1C(=O)c1cccs1 (stereo not given)	12%	44*	?	55*	?	10%
O=C1/C(=C\c2cccnc2)Sc2ccccc21	0%	-2	-14%	-9	0%	-28%
CCCn1cc(CN2CCC(n3nccc3NC(=O)c3ccccc3)CC2)c(C)n1	/	-1	2%	6	14%	2%
Cc1ccn2c(NC3CCCC3)c(-c3ccsc3)nc2c1	-6%	15	0%	36	10%	/
CC(=O)c1ccc(N2CCN(c3ccccc3O)CC2)c([N+](=O)[O-])c1	-5%	6.0*	0%	2	16%	-11%
COc1cccc(C(=O)OCCCN(C)C)c1	-2%	-2	13%	32	32%	0%
O=C1NC2(CCCCCC2)C(=O)N1Cc1cccc([N+](=O)[O-])c1	0%	1	4%[0.00184 µM]	-7	-15%	-4%
CC(=O)Nc1ccc(C(=O)Cn2nnc3ccccc3c2=O)cc1	7%	13*	55%	50*	4%	-1%
Cc1ccc(C(=O)Nc2nc(=O)n(C(=O)C3CC3)s2)cc1	-17%	16*	15%	20	12%	-15%
N#Cc1c(NC(=O)C2CC2)sc2c1CCCCC2	-10%	31*	78%	37*	107%	-12%
COc1ccc(S(=O)(=O)N2CCC(C(=O)N3CCc4ccccc4C3)CC2)cc1Cl	1%	28*	/	23	?	?
SMILES	FBPA Giardia inh	CHX counter	Pf growth 48h	Shiga inhibitor	Pf growth 96h	NS1 inh
CCOC(=O)CNC(=O)O[C@@H]1C(=O)c2cc(Br)ccc2O[C@H]1c1cccc(OC)c1	-4%	/	/	/	/	/
COc1cccc(NC(=O)c2cnsn2)c1	-6%	44*	/	140*	148%	-10%
COc1ccc(NC(=O)c2ccccc2N2C(=O)C3C4C=CC(C5CC45)C3C2=O)c(OC)c1 (stereo not given)	1%	-2	-29%	-2	?	10%
COc1cccc(-c2cc(C(=O)Nc3c(C)nn(Cc4ccccc4C)c3C)no2)c1	-6%	2	5.2µM*	-15	25%	-55%
O=S(=O)(c1ccc(Cl)c(C(F)(F)F)c1)N1CCN(c2ccccn2)CC1	2%	0	2%	-5	8%	/
O=C(NCc1ccco1)c1cc(-c2ccco2)on1	5%	31*	96%	74*	17%	-6%
O=C(N/N=C\c1ccncc1)c1ccc(Br)s1	-1%	13*	-4%	8	2%	-33%
CCC1(c2ccccc2)NC(=O)N(CC(=O)Nc2ccc(S(N)(=O)=O)cc2)C1=O (stereo not given)	-5%	-5	12%	26	-2%	1%
COc1ccc2oc(C(=O)OCC(=O)NC3CCCCC3)c(C)c2c1	/	/	9%	/	-6%	/
COc1ccc(-c2nn(-c3ccccc3)cc2/C=N/O)cc1OC	4%	1	-13%	15	3%	-5%
CC(C)c1cc(C(=O)N2CCCC(Nc3ccc(F)cc3)C2)n[nH]1 (stereo not given)	-2%	19*	-10%	16	17%	13%
CCc1ccc(C(=O)Nc2ccc3c(c2)n(C)c(=O)n3C)cc1	-3%	12*	2%	/	?	-6%
